FGF22 binding-1 – binders of human FGF22 protein, primary screen, FGF22 synaptogenesis inhibitor project, biophysical, thermal shift, single point. Fibroblast growth factor 22 (Homo sapiens), Q9HCT0. recombinant FGF22 thermal shift, SYPRO orange fluorescence; percent of sucrose octasulfate shift, DMSO zero. activity (Tm shift, normalised), % at 9.99 µM. actives 1.5% (n = 340,000). AID 651658, 2012;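 active = mean Tm shift, scaled 0 neutral to 100 positive control, at about 1.3% or above, every replicate too, limit read from the data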
Target sequence (Q9HCT0 whole entry, looked up): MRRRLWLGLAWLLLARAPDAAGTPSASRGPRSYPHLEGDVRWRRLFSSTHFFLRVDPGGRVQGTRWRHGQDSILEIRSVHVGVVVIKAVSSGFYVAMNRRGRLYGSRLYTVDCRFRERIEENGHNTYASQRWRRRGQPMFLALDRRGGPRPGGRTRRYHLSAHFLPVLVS
SIRT5 inh – SIRT5 desuccinylase inhibitors, primary screen, biochemical, fluorescence imaging, single point, set 5; NAD-dependent protein deacylase sirtuin-5, mitochondrial (Homo sapiens), Q9NXA8; Purified SirT5, succinyl-peptide AMC, trypsin-coupled fluorescence; actives 1.1% (n = 330,000); inhibition, % at 15 µM; in the data active = inhibition above about 15%
dFosB act – activators of delta FosB homodimer, primary screen, biochemical, fluorescence polarization, TAMRA-CDK5 oligo, single point; actives 0.99% (n = 340,000); Protein FosB (Mus musculus), P13346; purified delta FosB; percent of positive-control signal above neutral wells; activation, % at 25 µM; AID 493131, 2011;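 active = mean activation above about 17%, with every replicate also reaching it, limit read from the data, passing the limit was not always enough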
Target sequence (P13346 whole entry, looked up): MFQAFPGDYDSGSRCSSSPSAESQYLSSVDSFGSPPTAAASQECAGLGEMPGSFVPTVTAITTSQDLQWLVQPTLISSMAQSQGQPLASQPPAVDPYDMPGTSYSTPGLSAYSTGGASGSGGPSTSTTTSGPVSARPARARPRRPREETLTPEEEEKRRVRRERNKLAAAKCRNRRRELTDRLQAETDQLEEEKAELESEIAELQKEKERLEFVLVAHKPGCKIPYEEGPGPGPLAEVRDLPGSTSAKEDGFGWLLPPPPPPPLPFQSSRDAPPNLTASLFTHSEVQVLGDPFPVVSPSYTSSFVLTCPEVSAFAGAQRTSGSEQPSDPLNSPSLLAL
CDK5 p35 inh – inhibitors of human CDK5/p35 kinase, primary screen, biochemical, single concentration; actives 0.01% (n = 330,000); inhibition, % at 10 µM; Recombinant CDK5/p35, ADP-Glo luminescence, 60 min; Cyclin-dependent kinase 5 (Homo sapiens) + Cyclin-dependent kinase 5 activator 1 (Homo …;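 active = highest replicate inhibition of at least 50% and at least 75% of replicates reaching 50%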;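 also: plate controls were DMSO neutral control for no effect and GW8510 at 10 µM for full effect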
PvdQ inh – P. aeruginosa PvdQ acylase inhibitors, primary screen, biochemical, fluorescence, plate reader and imaging, single point; purified PvdQ acylase; actives 0.063% (n = 340,000); inhibition, % at 10 µM; PvdQ acylase [Pseudomonas aeruginosa LESB58]; in the data active = inhibition above about 30%, passing the limit was not always enough;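 also: 0% = vehicle neutral wells and 100% = reference inhibitor wells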
PglD DTNB – C. jejuni PglD acetyltransferase inhibitors, primary screen, biochemical, DTNB colorimetric, single point. UDP-N-acetylbacillosamine N-acetyltransferase PglD (Campylobacter jejuni). purified PglD enzyme, DTNB colorimetric CoA detection. inhibition, % at 12.5 µM. actives 0.098% (n = 360,000). AID 602405, 2012; in the data active = inhibition above about 16%, passing the limit was not always enough
FGF22 binding-2 – binders of human FGF22 protein, dose response, FGF22 synaptogenesis inhibitor project, biophysical, thermal shift, cherry-pick retest; shares compounds with FGF22 binding-1; recombinant FGF22 thermal shift, SYPRO orange fluorescence; thermal shift activity, °C (ΔTm) at 38 µM; actives 2% (n = 1,000); AID 720646, 2013;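 active = fitted rise in melting shift crosses a set limit at or below the top valid dose tested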
TSA no protein – compound-only thermal shift signal without protein, dose response, artefact control for FGF22 binder project, biochemical, cherry-picked samples, RT-PCR instrument; AC50, µM (titrated, usually from 38 µM); compound-only SYPRO orange thermal shift counter-screen, no protein; shares compounds with FGF22 binding-1; AID 743019, 2013; actives 2% (n = 1,000);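 active = rising signal whose fitted curve reaches the 0.54 level within the top valid dose, showing a melting point, actives reach about 13 µM in these data; inactive = the rest, including activity in the opposite direction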; also: value is where the raw curve crosses a fixed level and not half-maximal
The depositor's hits bear a star; i = inactive; · = not tested or not shown; [ ] = another dose, or the depositor's remark. A selection: hits, their analogues and other compounds. The true share with any hit is near 2.8%.

SMILES | FGF22 binding-1 | SIRT5 inh | dFosB act | CDK5 p35 inh | PvdQ inh | PglD DTNB | FGF22 binding-2 | TSA no protein
O=C(NC[C@@H]1[C@H](c2ccccc2)[C@H](CO)N1C(=O)Cc1cccnc1)C1CC1 | 1.4* | 0 | · | · | · | 4 | -0.085[42 µM] | i
CC(C)CC(=O)Nc1cccc(-c2nc3ncccc3o2)c1 | 0 | -9 | -24 | -1 | 0 | -3 | · | ·
CCC(=O)N1[C@@H](CO)[C@@H]2c3ccccc3N(S(=O)(=O)c3ccc(F)cc3)C[C@@H]21 | 1.4* | -3 | · | · | · | 1 | 0.21 | i
COC(=O)C(C)Oc1cc(OC(C)C(=O)OC)c2c(C)c(Cl)c(=O)oc2c1 (configuration not stated) | 1.6* | -51 | -21 | -1 | -12 | 4 | · | i
CCCC(=O)Nc1ccc2c(c1)OC[C@@H](C)N(C(=O)CC)C[C@H](C)[C@H](OC)CN(C)C2=O | 0 | -4 | · | · | · | 2 | · | ·
CN(CC(=O)Nc1ccc(F)cc1)C(=O)CCc1nc2ccccc2c(=O)[nH]1 | 0 | -4 | -4 | -3 | 4 | 7 | · | ·
Cc1cccc(S(=O)(=O)N2C[C@H](O)COC[C@H]3O[C@H](CC(=O)Nc4ccccc4)CC[C@@H]32)c1 | 1.8* | -3 | · | · | · | 5 | -0.025[42 µM] | i
Cc1noc(C)c1NC(=O)Nc1ccc2c(c1)C(=O)N(C)[C@H]1CC[C@H](CC(=O)N[C@@H]3CCN(Cc4ccccc4)C3)O[C@@H]1CO2 | 1.8* | 0 | · | · | · | -1 | -0.025 | i
Cc1ccc(C(=O)c2cc3c(cc2N)OCCO3)cc1 | 0 | -3 | 5 | -2 | -6 | 0 | · | ·
C[C@@H]1CN([C@@H](C)CO)C(=O)c2cccc(NS(=O)(=O)c3ccccc3)c2O[C@@H]1CN(C)S(=O)(=O)c1cn(C)cn1 | 0 | 1 | · | · | · | -1 | · | ·
CCOc1ccc2nc(NC(=O)c3ccc(S(=O)(=O)N4CCOCC4)cc3)sc2c1 | · | · | 6 | 2 | -12 | 0 | · | ·
O=C(C[C@H]1CC[C@@H]2[C@H](COC[C@H](O)CN2S(=O)(=O)c2cccc(F)c2)O1)Nc1ccccc1 | 2.0* | -3 | · | · | · | 1 | 0.13[42 µM] | i
O=[N+]([O-])c1ccc(Nc2cccc(F)c2)nc1 | 3.5* | 3 | -4 | 0 | 13 | -1 | 0.14 | i
Cc1ccc([C@H]2C[C@H](n3cc(COC(=O)c4ccccc4)nn3)[C@@H](O)CN2C(=O)c2cccs2)cc1 | 0 | -5 | · | · | · | -2 | · | ·
CN1CCN(C(=O)C[C@@H]2C[C@H]3c4cc(NC(=O)CC5CC5)ccc4O[C@H]3[C@H](CO)O2)CC1 | 0 | 4 | · | · | · | 1 | · | ·
C[C@H]1CN([C@@H](C)CO)C(=O)c2cc(C3=CCCC3)cnc2O[C@H]1CN(C)C(=O)CN(C)C | 1.4* | 4 | · | · | · | -6 | 0.001 | i
C[C@H](CO)N1C[C@H](C)[C@@H](CN(C)S(=O)(=O)c2ccccc2)Oc2c(NC(=O)C3CC3)cccc2C1=O | 2.6* | 0 | -5 | 0 | 0 | -4 | 0.092 | i
CCCNC(=O)N1CC2(CN(C(=O)C3CCOCC3)C2)c2c([nH]c3cc(OC)ccc23)[C@@H]1CO | 0 | 2 | · | · | · | · | · | ·
Cc1ccc(S(=O)(=O)Nc2ccc3c(c2)CC(=O)N([C@@H](C)CO)C[C@@H](C)[C@H](CN(C)S(C)(=O)=O)O3)cc1 | -1 | -2 | · | · | · | 3 | · | ·
C/C(=N\NC(=O)c1ccncc1)c1cccc(NC(=O)c2ccc(C(C)(C)C)cc2)c1 | 0 | 2 | -12 | 2 | -21 | 4 | · | ·
COCC(=O)N1CC2(C1)[C@@H](c1ccc(-c3ccccc3)cc1)[C@@H](CO)N2C(=O)COC | 0 | 1 | · | · | · | · | · | ·

Bioassay records from PubChem.
